In the supplement of paper PMC12350171:
Counter-ions that a name gives are not always drawn. Unmarked numbers belong to inactive results.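 Rule for the calls: active = AUC significantly below DMSO controls by Student t-fit with adjusted P under 0.01; inactive = not significantly reduced.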

The compounds below were run on Haemophilus parainfluenzae (assay: growth AUC normalised to DMSO control (fraction of control); higher = less growth inhibition, active = hit call of the paper). Settings: 20 µM.
Summary of the method: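 Pathogens passaged twice anaerobically were inoculated at a starting OD578 of 0.01 into pre-reduced mGAM plates with drug at 20 μM and 1% DMSO, sealed with breathable membranes. Haemophilus parainfluenzae medium was supplemented with hemin and NAD. OD578 was read hourly for 24 h, with three biological replicates. Growth-curve AUC was computed by the trapezoidal rule up to the exponential-to-stationary transition and normalised to DMSO controls on the same plate.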

| Compound | growth AUC normalised to DMSO control |
| --- | --- |
| Nc1c2c(nc3ccccc13)CCCC2 [Tacrine hydrochloride] | 1.01 |
| C[C@@H]1CN(c2c(F)c(N)c3c(=O)c(C(=O)O)cn(C4CC4)c3c2F)C[C@H](C)N1 [Sparfloxacin] | 0.0765 (active) |
| OCCN1CCN(CC/C=C2/c3ccccc3Sc3ccc(Cl)cc32)CC1 [Zuclopenthixol dihydrochloride] | 0.916 |
| CCCCC[C@H](O)/C=C/[C@H]1[C@H](O)CC(=O)[C@@H]1CCCCCCC(=O)O [Alprostadil] | 0.903 |
| CC(=O)[C@@]1(O)CC[C@H]2[C@@H]3C[C@H](C)C4=CC(=O)C=C[C@]4(C)[C@@]3(F)[C@@H](O)C[C@@]21C [Fluorometholone] | 1 |
| CNCCCN1c2ccccc2CCc2ccccc21 [Desipramine hydrochloride] | 0.979 |
| CC[N+](C)(CC)CCOC(=O)C1c2ccccc2Oc2ccccc21 [Methantheline bromide] | 1.04 |
| CCOC(=O)n1ccn(C)c1=S [Carbimazole] | 0.99 |
| CCOc1ccccc1OCC1CNCCO1 (stereo not drawn) [Viloxazine hydrochloride] | 0.967 |
| N/C(=N\C(=O)c1nc(Cl)c(N)nc1N)NCc1ccccc1 [Benzamil hydrochloride] | 0.991 |
| C1N2CN3CN1CN(C2)C3 [Methenamine] | 1.05 |
| CC(C)(C)C(=O)OCOC(=O)[C@@H]1N2C(=O)[C@@H](NC(=O)[C@H](N)c3ccccc3)[C@H]2SC1(C)C [Pivampicillin] | 0.942 |
| CC[N+](C)(CC)CCC[n+]1c(-c2ccccc2)c2cc(N)ccc2c2ccc(N)cc21 [Propidium iodide] | 1.04 |
| CCC(=O)OCC(=O)[C@@]1(OC(=O)CC)[C@H](C)C[C@H]2[C@H]3[C@H]([C@@H](O)C[C@@]21C)[C@@]1(C)C=CC(=O)C=C1C[C@H]3Cl [Alclometasone dipropionate] | 1.02 |
| c1ccc(CN(CC2=NCCN2)c2ccccc2)cc1 [Antazoline hydrochloride] | 1.01 |
| O=C(O)c1cn(-c2ccc(F)cc2)c2cc(N3CCNCC3)c(F)cc2c1=O [Sarafloxacin] | 0.0521 (active) |
| CCN(CC)Cc1cc(Nc2ccnc3cc(Cl)ccc23)ccc1O [Amodiaquine dihydrochloride dihydrate] | 0.992 |
| CCN(Cc1ccncc1)C(=O)C(CO)c1ccccc1 (stereo not drawn) [Tropicamide] | 0.816 |
| CC(C(O)c1ccc(O)cc1)N1CCC(Cc2ccccc2)CC1 (stereo not drawn) [Ifenprodil tartrate] | 1.01 |

| Compound | growth AUC normalised to DMSO control |
| --- | --- |
| COc1cc2nc(N3CCN(C(=O)C4COc5ccccc5O4)CC3)nc(N)c2cc1OC (stereo not drawn) [Doxazosin mesylate] | 0.992 |
| CN[C@@H]1[C@H](O[C@H]2[C@H](O[C@H]3[C@H](O)[C@@H](O)[C@H](NC(=N)N)[C@@H](O)[C@@H]3NC(=N)N)O[C@@H](C)[C@]2(O)CO)O[C@@H](CO)[C@H](O)[C@H]1O [Dihydrostreptomycin sulfate] | 0.0409 (active) |
| NCCc1ccc(O)c(O)c1 [Dopamine hydrochloride] | 1.07 |
| Clc1ccc2c(c1)C(N1CCNCC1)=Nc1ccccc1O2 [Amoxapine] | 0.963 |
| Nc1nc(Cl)nc2c1ncn2[C@H]1C[C@H](O)[C@@H](CO)O1 [Cladribine] | 1.01 |
| O=C1Cc2cc(CCN3CCN(c4nsc5ccccc45)CC3)c(Cl)cc2N1 [Ziprasidone  hydrochloride monohydrate] | 1.03 |
| CN1CCCC(CC2c3ccccc3Sc3ccccc32)C1 (stereo not drawn) [Metixene hydrochloride] | 0.999 |
| CN(C)CCOC(=O)COc1ccc(Cl)cc1 [Meclofenoxate hydrochloride] | 0.896 |
| NC(=O)NC1NC(=O)NC1=O (stereo not drawn) [Allantoin] | 0.974 |
| O=c1[nH]cnc2c1ncn2[C@H]1CC[C@@H](CO)O1 [Didanosine] | 1.03 |
| CC(C)(C)NC[C@H](O)c1ccc(O)c(CO)c1 [Levalbuterol hydrochloride] | 0.993 |
| CC1COc2c(N3CCN(C)CC3)c(F)cc3c(=O)c(C(=O)O)cn1c23 (stereo not drawn) [Ofloxacin] | 0.0492 (active) |
| C[N+](C)(C)CCOC(N)=O [Carbachol chloride] | 1.09 |
| C[C@@H]1CCC[C@H](C)N1NC(=O)c1ccc(Cl)c(S(N)(=O)=O)c1 [Clopamide] | 0.984 |
| CN[C@H]1CC[C@@H](c2ccc(Cl)c(Cl)c2)c2ccccc21 [Sertraline] | 0.929 |
| Cc1ccc(-c2cc(C(F)(F)F)nn2-c2ccc(S(N)(=O)=O)cc2)cc1 [Celecoxib] | 0.85 |
| O=C(COc1ccc(Cl)cc1)N1CCN(Cc2ccc3c(c2)OCO3)CC1 [Fipexide hydrochloride] | 0.836 |
| Cc1c(Cl)cccc1Nc1ncccc1C(=O)O [Clonixin lysinate] | 1.06 |
| Clc1ccc(COC(Cn2ccnc2)c2ccc(Cl)cc2Cl)c(Cl)c1 (stereo not drawn) [Miconazole] | 0.997 |
